# Measurements from PubChem BioAssay.
# Some of the results follow. A number with no mark means an inactive call. Activity calls are given as the source filed them.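 Rule for the calls, unless noted: active = mean activation above about 20% derived from the earlier single-dose screen (limit read from the data); inactive = the rest.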
# What was measured:
# [1] = target: Oxytocin receptor (Homo sapiens) (UniProt P30559); assay: human OXTR agonists, confirmation, fluorescence, CHO-OTR cells, triplicate (AID 434963); details: Fluo-8 calcium fluorescence, agonist, at 3 µM, active compounds read high;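 note: peak over minimum fluorescence ratio per well during a 100 second FLIPR read; 0% = DMSO alone and 100% = oxytocin high control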
# Chain of Oxytocin receptor (Homo sapiens) (P30559 whole entry, looked up): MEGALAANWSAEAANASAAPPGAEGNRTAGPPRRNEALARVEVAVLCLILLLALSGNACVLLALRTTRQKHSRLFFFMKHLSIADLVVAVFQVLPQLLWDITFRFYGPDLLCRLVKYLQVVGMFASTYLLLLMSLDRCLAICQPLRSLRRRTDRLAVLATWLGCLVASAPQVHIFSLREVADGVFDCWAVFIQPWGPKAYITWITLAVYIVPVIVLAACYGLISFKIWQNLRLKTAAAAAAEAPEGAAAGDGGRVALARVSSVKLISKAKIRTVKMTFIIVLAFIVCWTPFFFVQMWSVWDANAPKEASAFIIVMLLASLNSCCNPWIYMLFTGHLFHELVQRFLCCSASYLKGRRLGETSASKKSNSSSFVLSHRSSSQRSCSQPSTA
# [2] = target: Vasopressin V1a receptor (Homo sapiens) (UniProt P37288); assay: V1a receptor agonists, calcium signal, counter-screen for OXTR agonist project, triplicate, fluorescence, CHO-V1R cells (AID 434991;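 active = mean activation over triplicate exceeds the hit threshold set in the earlier primary screen, cut at about 20% in these data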;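 note: peak over basal fluorescence ratio within a 100 second read; 0% = DMSO alone and 100% = 3 nM vasopressin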); details: Fluo-8 calcium fluorescence, at 3 µM, active compounds read high
# Chain of Vasopressin V1a receptor (Homo sapiens) (P37288 whole entry, looked up): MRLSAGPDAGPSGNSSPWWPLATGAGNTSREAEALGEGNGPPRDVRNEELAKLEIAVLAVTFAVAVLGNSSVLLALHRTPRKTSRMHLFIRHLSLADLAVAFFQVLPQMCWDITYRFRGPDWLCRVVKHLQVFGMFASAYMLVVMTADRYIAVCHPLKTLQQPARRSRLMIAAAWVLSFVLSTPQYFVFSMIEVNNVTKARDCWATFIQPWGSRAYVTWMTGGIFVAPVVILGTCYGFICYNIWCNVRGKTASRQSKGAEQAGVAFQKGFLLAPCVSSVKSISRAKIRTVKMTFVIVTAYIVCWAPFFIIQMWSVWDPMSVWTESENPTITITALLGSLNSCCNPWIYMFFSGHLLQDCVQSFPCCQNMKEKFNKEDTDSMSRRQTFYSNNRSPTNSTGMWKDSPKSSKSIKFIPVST
# [3] = target: Photoreceptor-specific nuclear receptor (Homo sapiens) (UniProt Q9Y5X4); assay: NR2E3 agonists, confirmation, biochemical, TR-FRET (AID 2379; in the data active = activation above about 20%); details: cell-free NR2E3 corepressor release, 5 h, at 3.98 µM, active compounds read high
# Chain of Photoreceptor-specific nuclear receptor (Homo sapiens) (Q9Y5X4 whole entry, looked up): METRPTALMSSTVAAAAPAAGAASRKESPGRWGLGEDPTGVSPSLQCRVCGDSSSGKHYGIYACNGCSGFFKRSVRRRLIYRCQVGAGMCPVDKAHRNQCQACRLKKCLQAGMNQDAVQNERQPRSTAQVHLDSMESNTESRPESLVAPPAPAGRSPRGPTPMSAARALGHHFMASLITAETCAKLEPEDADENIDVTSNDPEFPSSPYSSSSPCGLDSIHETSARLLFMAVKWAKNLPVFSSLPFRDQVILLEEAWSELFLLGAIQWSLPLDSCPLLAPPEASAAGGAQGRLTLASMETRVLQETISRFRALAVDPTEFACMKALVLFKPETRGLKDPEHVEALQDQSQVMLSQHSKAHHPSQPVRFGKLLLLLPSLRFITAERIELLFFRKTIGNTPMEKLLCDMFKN
# [4] = target: Peroxisome proliferator-activated receptor gamma (Homo sapiens) + Nuclear receptor corepressor 2 (Homo sapiens) (UniProt P37231+Q9Y618); assay: agonists of PPARg-NCOR2 corepressor interaction, counter-screen for NR2E3 agonist project, biochemical, TR-FRET (AID 504787; in the data active = inhibition above about 20%;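 note: 0% = DMSO vehicle and 100% = wells without protein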); details: TR-FRET PPARg-NCOR2 coregulator interaction, at 3.98 µM, active compounds read high
# Chain of Peroxisome proliferator-activated receptor gamma (Homo sapiens) + Nuclear receptor corepressor 2 (Homo sapiens) (P37231 whole entry, looked up): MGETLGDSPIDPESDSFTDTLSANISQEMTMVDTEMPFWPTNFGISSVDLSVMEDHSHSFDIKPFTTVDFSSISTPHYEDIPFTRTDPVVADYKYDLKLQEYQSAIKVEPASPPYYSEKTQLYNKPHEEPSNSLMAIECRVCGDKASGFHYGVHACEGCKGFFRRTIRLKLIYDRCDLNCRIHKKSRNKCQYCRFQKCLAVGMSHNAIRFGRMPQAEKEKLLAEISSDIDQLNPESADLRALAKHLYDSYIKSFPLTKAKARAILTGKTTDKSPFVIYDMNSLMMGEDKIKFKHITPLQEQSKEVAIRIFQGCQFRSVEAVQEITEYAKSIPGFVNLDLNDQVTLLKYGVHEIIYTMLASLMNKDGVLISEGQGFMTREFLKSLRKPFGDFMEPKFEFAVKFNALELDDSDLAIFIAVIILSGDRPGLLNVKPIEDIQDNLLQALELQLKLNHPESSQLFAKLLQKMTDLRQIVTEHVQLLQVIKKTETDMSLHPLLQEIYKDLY
# Chain of Peroxisome proliferator-activated receptor gamma (Homo sapiens) + Nuclear receptor corepressor 2 (Homo sapiens) (Q9Y618 whole entry, looked up): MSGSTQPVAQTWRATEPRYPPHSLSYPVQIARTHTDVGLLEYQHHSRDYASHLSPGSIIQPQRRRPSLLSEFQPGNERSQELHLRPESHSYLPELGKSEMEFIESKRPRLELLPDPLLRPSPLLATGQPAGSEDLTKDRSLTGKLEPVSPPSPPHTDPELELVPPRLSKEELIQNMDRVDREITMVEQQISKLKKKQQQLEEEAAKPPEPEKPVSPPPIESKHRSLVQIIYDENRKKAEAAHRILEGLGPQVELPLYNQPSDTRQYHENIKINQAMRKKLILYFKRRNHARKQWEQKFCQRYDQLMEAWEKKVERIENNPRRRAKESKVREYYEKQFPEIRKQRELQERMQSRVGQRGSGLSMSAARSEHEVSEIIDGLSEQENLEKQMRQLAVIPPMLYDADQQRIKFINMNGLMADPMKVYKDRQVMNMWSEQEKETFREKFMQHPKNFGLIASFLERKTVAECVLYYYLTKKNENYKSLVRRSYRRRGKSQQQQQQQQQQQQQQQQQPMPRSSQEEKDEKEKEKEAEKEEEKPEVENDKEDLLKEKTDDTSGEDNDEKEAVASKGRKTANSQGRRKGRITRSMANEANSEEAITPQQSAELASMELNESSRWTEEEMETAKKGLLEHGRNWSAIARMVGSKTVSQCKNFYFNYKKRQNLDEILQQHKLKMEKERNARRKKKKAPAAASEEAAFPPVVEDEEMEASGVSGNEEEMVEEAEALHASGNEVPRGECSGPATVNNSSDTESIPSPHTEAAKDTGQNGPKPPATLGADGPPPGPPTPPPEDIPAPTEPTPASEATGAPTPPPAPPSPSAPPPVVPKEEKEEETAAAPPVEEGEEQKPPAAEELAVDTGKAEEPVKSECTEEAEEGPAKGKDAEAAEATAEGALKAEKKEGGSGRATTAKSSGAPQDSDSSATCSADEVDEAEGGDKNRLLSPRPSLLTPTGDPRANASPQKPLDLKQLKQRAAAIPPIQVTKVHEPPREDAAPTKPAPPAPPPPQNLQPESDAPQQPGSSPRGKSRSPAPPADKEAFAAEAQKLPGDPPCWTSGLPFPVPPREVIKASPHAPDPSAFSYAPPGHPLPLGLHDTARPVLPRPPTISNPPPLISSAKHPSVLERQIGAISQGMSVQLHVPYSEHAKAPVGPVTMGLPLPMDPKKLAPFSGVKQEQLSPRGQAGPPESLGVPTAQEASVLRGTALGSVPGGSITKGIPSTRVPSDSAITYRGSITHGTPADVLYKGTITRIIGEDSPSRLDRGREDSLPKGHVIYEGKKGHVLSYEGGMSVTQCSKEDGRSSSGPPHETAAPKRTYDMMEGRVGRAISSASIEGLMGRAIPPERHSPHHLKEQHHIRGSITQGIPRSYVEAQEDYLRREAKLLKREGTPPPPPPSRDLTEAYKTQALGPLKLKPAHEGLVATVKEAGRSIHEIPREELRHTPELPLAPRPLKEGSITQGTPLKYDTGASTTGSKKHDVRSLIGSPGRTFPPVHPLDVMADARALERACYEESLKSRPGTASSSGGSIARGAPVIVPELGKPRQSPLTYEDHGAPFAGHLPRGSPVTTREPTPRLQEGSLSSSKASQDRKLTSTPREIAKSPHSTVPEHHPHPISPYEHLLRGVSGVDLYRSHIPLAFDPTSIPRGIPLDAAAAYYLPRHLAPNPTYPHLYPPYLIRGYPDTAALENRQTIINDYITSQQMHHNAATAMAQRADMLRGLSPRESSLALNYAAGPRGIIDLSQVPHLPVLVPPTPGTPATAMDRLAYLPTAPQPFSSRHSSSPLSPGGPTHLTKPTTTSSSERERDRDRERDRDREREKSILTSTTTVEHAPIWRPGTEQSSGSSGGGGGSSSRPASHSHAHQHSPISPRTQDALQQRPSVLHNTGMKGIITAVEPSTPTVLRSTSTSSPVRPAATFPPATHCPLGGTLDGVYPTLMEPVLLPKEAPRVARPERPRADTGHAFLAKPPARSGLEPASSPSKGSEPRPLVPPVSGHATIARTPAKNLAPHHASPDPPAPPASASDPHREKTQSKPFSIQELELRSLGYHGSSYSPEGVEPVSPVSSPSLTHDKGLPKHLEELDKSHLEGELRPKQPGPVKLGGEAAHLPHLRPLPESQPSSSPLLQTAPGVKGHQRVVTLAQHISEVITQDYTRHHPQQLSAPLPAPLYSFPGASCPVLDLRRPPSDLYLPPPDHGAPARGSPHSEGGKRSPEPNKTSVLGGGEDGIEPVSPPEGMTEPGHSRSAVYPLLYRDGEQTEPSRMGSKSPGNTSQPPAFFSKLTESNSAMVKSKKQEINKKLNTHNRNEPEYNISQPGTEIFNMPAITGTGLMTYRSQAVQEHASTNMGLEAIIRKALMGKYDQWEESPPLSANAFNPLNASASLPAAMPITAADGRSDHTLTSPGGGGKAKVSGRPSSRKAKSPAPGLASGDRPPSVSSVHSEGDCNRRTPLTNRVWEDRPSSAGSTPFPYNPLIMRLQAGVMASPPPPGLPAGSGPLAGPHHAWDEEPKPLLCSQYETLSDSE
# [5] = target: Lytic switch protein BZLF1 (Epstein-Barr virus (strain B95-8)) (UniProt P03206); assay: EBV Zta binding to ZRE DNA, inhibitors, confirmation, biochemical, fluorescence polarization, triplicate (AID 2361;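 active = mean inhibition across triplicate runs above the hit threshold derived for the original primary screen, cut at about 33% in these data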;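 note: 0% = Zta with DMSO and 100% = wells lacking Zta protein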); details: at 11.1 µM, active compounds read high
# Chain of Lytic switch protein BZLF1 (Epstein-Barr virus (strain B95-8)) (P03206 whole entry, looked up): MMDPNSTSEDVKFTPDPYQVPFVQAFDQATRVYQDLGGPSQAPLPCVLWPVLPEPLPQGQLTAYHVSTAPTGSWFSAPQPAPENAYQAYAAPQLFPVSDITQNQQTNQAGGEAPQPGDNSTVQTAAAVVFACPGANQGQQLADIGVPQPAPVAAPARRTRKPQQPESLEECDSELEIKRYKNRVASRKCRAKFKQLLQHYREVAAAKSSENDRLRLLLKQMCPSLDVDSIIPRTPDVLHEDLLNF
# [6] = test system: Epstein-Barr virus nuclear antigen 1 (EBNA-1), Human herpesvirus 4; assay: EBNA-1 DNA-binding inhibition, counter-screen for ZTA inhibitor project, biochemical, fluorescence polarization (AID 2362; call rule not given here); details: at 14.8 µM, active compounds read high
# [7] = target: Platelet-activating factor acetylhydrolase (Homo sapiens) (UniProt Q13093); assay: pPAFAH (PLA2G7) enzyme inhibitors, confirmation, biochemical, fluorescence polarization, human (AID 463230;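 active = mean inhibition of the triplicate above the hit cutoff set for the earlier primary screen, cut at about 25% in these data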;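 note: 0% = enzyme with DMSO and 100% = wells lacking pPAFAH enzyme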); details: recombinant pPAFAH, FP-Rh probe fluorescence polarization; at 3.39 µM; active compounds read high
# [8] = target: Glutathione S-transferase omega-1 (Homo sapiens) (UniProt P78417); assay: GSTO1 inhibitor hit confirmation, counter-screen for RBBP9 inhibitor project, biochemical, fluorescence polarization, triplicate (AID 2176;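 active = inhibition above the primary screen's cutoff, its mean inhibition plus 3 SD, cut at about 35% in these data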;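 note: loss of polarization as inhibitors block binding of rhodamine sulfonate ester activity probe; 0% = GSTO1 with DMSO and 100% = wells lacking GSTO1 enzyme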); details: recombinant GSTO1, probe fluorescence polarization; at 5.96 µM; active compounds read high
# Chain of Glutathione S-transferase omega-1 (Homo sapiens) (P78417 whole entry, looked up): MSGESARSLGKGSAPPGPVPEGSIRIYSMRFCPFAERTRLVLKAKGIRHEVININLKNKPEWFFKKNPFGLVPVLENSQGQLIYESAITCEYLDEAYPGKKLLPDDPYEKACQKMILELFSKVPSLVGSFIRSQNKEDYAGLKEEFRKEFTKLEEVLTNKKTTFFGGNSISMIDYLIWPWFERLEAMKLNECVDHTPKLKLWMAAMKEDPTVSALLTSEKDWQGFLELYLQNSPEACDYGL
# [9] = target: Serine protease HTRA1 (Homo sapiens) (UniProt Q92743); assay: HTRA1 protease inhibitors, retest, confirmation, biochemical, fluorescence polarization (AID 540248;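 active = mean inhibition over three repeats above a set limit taken from the earlier primary screen, cut at about 37% in these data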;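 note: 0% = HTRA1 with DMSO and 100% = wells lacking HTRA1; inhibitors block probe binding so polarization drops and inhibition rises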); details: recombinant HTRA1, FP-rhodamine activity-based probe, at 5.96 µM, active compounds read high
# [10] = target: (Lyso)-N-acylphosphatidylethanolamine lipase (Mus musculus) (UniProt Q8VD66); assay: ABHD4 inhibitors, retest, confirmation, biochemical, fluorescence polarization, mouse (AID 720658;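 active = mean inhibition across replicates above the hit cutoff set in the primary screen, cut at about 30% in these data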;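 note: 0% = wild-type ABHD4 with DMSO and 100% = catalytically dead S159A mutant with DMSO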); details: purified mABHD4, FP-Rh probe fluorescence polarization; at 8.92 µM; active compounds read high
# [11] = Gal4-VP16 luciferase reporter inhibitors, counter-screen for COUP-TFII antagonist project, cell-based, luminescence, HEK293 (AID 687007; in the data active = inhibition above about 13%); details: at 8.5 µM, active compounds read high
# [12] = target: COUP transcription factor 2 (Homo sapiens) (UniProt P24468); assay: NR2F2 transcriptional activity inhibitors, confirmation, cell-based, luciferase reporter, HEK293, triplicate (AID 687008;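 active = mean inhibition over three repeats above a set limit taken from the earlier primary screen, cut at about 38% in these data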;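 note: 100% = cells given the luciferase reporter alone without the COUP-TF2 vector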); details: HEK293 NGFI-A luciferase reporter, luminescence; at 8.5 µM; active compounds read high
# [13] = target: Receptor-interacting serine/threonine-protein kinase 2 (Homo sapiens) (UniProt O43353); assay: NOD2-RIPK2 binding disruptors, retest, confirmation, fluorescence, CHO cells, BLA complementation, triplicate (AID 624370;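 active = mean inhibition across replicates above a set limit taken from the earlier primary screen, cut at about 21% in these data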;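 note: 0% = DMSO-only wells and the high end = clavulanate BLA-blocked wells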); details: CCF4 FRET, at 4.98 µM, active compounds read high
# [14] = beta-lactamase reporter inhibitors in CHO cells, confirmation, artefact control for NOD2-RIPK2 interaction inhibitor project, cell-based, CHO-K1 CMV-bla, CCF4 FRET, fluorescence (AID 624371;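 active = mean inhibition above the low-control mean inhibition plus three low-control SD, cut at about 11% in these data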;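 note: 0% = DMSO only wells and 100% = clavulanate high control wells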); details: CCF4 FRET ratio, counterscreen, at 4.98 µM, active compounds read high
# [15] = target: Insulin-degrading enzyme (Homo sapiens) (UniProt P14735); assay: human IDE inhibitors in live cells, confirmation, fluorescence polarization, HEK cells, FAbetaB substrate (AID 435028;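 active = mean inhibition across triplicate wells above the cutoff set by the earlier primary insulin-degrading enzyme screen, cut at about 16% in these data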;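 note: 0% = DMSO wells and 100% = 60 µM reference IDE inhibitor Ii1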); details: FAbetaB cleavage, at 5.59 µM, active compounds read high
# [16] = cytotoxicity in HEK cells, cytotoxicity control for IDE inhibitor project, cell-based, luminescence (AID 449730; in the data active = inhibition above about 22%;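 note: 0% = vehicle wells and 100% = reference cytotoxic drug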); details: HEK293 cytotoxicity, ATP luminescence; at 5.59 µM; active compounds read high
structure (smiles),measurement,setting,value
CCOc1cc(/C=C(\C#N)c2nc(-c3cccs3)c(NC(C)=O)s2)ccc1O,activation,[1],31.9% (active)
same,activation,[2],25.4% (active)
CCOC(=O)c1ccc(NC(=S)N2CCN(c3ccccn3)CC2)cc1,activation (reported as inhibition),[3],-3.59%
same,inhibition,[4],-8.54%
O=C(NNC(=S)NC(=O)c1cn(-c2ccccc2)nc1-c1ccccc1)c1ccncc1,activation,[1],4.81%
same,activation,[2],9.53%
C=CCOc1cccc(C2C(C(=O)c3ccc(C)o3)=C(O)C(=O)N2CCCn2ccnc2)c1 (configuration not stated),activation (reported as inhibition),[3],9.01%
same,inhibition,[4],7.51%
CSc1nnc(SCc2nc3sc(C(=O)O)c(C)c3c(=O)[nH]2)s1,inhibition,[5],55.8% (active)
same,inhibition,[6],5.58%
same,inhibition,[7],43.4% (active)
COc1cccc(-n2c(=S)[nH]c3c(oc4ccccc43)c2=O)c1,activation (reported as inhibition),[3],14.3%
same,inhibition,[4],8.55%
CC(C)c1ccc(C2C(C(=O)c3ccco3)=C(O)C(=O)N2CC2CCCO2)cc1 (configuration not stated),activation (reported as inhibition),[3],-0.08%
same,inhibition,[4],1.84%
COc1ccc(NS(=O)(=O)c2ccc(NC(=S)NC(=O)CC(C)C)cc2)cc1,activation,[1],12.6%
same,activation,[2],12.8%
Cc1cccc(N2CCN(c3ccc(NC(=O)/C=C\C(=O)O)cc3)CC2)c1,inhibition,[8],7.27%
same,inhibition,[9],6.16%
same,inhibition,[10],0.64%
CCOC(=O)C1=C(c2ccc(OC)cc2)C(=O)c2ccccc2C1=O,inhibition,[8],8.3%
same,inhibition,[11],80.8% (active)
same,inhibition,[12],93.5% (active)
O=C(c1ccco1)N1CCN(C(=O)C2CC(c3ccc(F)cc3)=NO2)CC1 (configuration not stated),activation,[1],-0.63%
same,activation,[2],0.05%
CN1CCN(CCCNC(=O)c2ccc(/C=C3\Oc4ccccc4N(Cc4ccc(Cl)cc4)C3=O)cc2)CC1,inhibition,[5],51.8% (active)
same,inhibition,[6],-1.35%
same,inhibition,[13],29% (active)
same,inhibition,[14],12% (active)
CCCCCCCCCCOC(=O)Cn1c(COc2cccc(OC)c2)[n+](C)c2ccccc21,activation,[1],12%
same,activation,[2],14.7%
CC1=CC2=NC(=O)/C(=C/c3coc4ccccc4c3=O)C(=N)N2O1,activation,[1],40% (active)
same,activation,[2],36.5% (active)
C=CCC1=C/C(=C\c2c(N)n3nc(CC(=O)N4CCOCC4)sc3nc2=O)C=C(OC)C1=O,inhibition,[15],25.9% (active)
same,inhibition,[16],12.5%
O=C(N/N=C/c1ccc(OC(=O)c2ccccc2Cl)cc1)c1ccc(O)cc1,inhibition,[15],4.51%
same,inhibition,[16],6.4%
